One may read the AC50 as the midpoint of the concentration-response curve, whichever way the signal moves.

In all, about 16,000 compounds went through this assay and about 5,700 (36%) were called active. Inconclusive results (about 24%) are left out. The list shows a part of the results. Values without a mark were called inactive. Calls come from the whole dose curve; as a rule, active = well fitted curve in the direction sought with a large enough effect; inconclusive = small, poorly fitted or top-dose-only effect, or effect the other way; inactive = no such curve, though single readings can be large or run the other way.
% is set by controls: 0 for no effect and ±100 for the full control effect.

Chain of Cytochrome P450 1A2 (Homo sapiens) (P05177 whole entry, looked up): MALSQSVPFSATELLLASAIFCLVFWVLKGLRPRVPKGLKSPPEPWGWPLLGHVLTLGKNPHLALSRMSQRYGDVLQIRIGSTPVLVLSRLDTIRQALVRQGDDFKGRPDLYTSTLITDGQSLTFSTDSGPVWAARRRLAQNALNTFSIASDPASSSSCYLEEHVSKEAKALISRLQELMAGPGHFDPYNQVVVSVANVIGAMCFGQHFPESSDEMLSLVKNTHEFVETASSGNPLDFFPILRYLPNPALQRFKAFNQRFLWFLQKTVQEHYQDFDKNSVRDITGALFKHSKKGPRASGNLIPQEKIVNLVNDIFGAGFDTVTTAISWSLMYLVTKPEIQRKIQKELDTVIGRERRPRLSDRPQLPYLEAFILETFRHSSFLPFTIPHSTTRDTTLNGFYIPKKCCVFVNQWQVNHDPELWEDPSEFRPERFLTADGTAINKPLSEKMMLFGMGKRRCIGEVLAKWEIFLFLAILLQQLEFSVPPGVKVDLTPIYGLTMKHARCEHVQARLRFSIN

The assay has as its target Cytochrome P450 1A2 (Homo sapiens) (UniProt P05177). The experiment in a line: Cytochrome panel assay with activity outcomes. The settings on record: recombinant CYP, pro-luciferin dealkylation, luminescence, p450-cyp1a2; series mostly up to 57.1 µM; activity, negative = inhibition: at the top concentration.
For `Cc1cccc(CNc2cc(-c3ccccc3Cl)ncn2)c1`, the AC50 was 3.16 µM (active).

Turning to `COc1ccc(OC)c2[nH]c(=O)c(CCNC(=O)c3ccc(S(=O)(=O)N(C)C)cc3)cc12`, the “activity, negative = inhibition” value is -13.1%.

Turning to `CCCn1cnc2c(SCC(=O)O)nc(N)nc21`, the activity, negative = inhibition was 1.5% [at 11.4 µM].

As to `COc1ccc(O[C@H]2C=C[C@@H](c3ccccc3)O[C@H]2CO/N=C(/C)CCC(=O)OC[C@@H]2O[C@H](C#Cc3ccccc3)C=C[C@@H]2Oc2ccc(C)cc2)cc1`, the “activity, negative = inhibition” value is -5.99% [at 11.4 µM].

As for `C[C@@H]1C[C@H]2[C@H]3C[C@@H](F)C4=CC(=O)C=C[C@]4(C)[C@@]3(Cl)[C@@H](O)C[C@@]2(C)[C@@H]1C(=O)COC(=O)C(C)(C)C`, the activity, negative = inhibition is -13.4% [at 25.6 µM].

Take `CCCC[C@@H]1C[C@H]1C(NC(=O)c1cccs1)c1ccc(C(F)(F)F)cc1` (stereo partly drawn): the AC50 is 2 µM (active).

In the case of `NC(N)=N[C@@H]1C(O)[C@H](N=C(N)N)[C@@H](O)C(O)[C@H]1O` (stereo partly drawn), the activity, negative = inhibition is -4.87% [at 2.29 µM].

Turning to `CN1C(C(=O)Nc2ccccn2)=C(O)c2sccc2S1(=O)=O`, the activity, negative = inhibition is -10.3% [at 25.6 µM].

Consider `CC1(C)N=C(N)N=C(N)N1c1cccc(CSc2ccccc2)c1`, for which the activity, negative = inhibition is -17.2% [at 2.29 µM].

As for `COc1cccc(-c2cc(C(F)(F)F)nc(N3CCCCC3)n2)c1`, the concentration at half-maximal activity (AC50) was 1 µM (active).

On to `COc1cccc(C(c2c(C)[nH]n(-c3ccccc3)c2=O)c2c(C)[nH]n(-c3ccccc3)c2=O)c1O`, for which the AC50 is 7.08 µM (active).

Take `COc1ccc(/C=N/N(C(C)=O)c2nc(-c3ccc(C)cc3)cs2)cc1`: the concentration at half-maximal activity (AC50) was 1.58 µM (active).

On to `C[C@H](CO)NC(=O)[C@@H]1C[C@H]1[C@@H](NP(=O)(c1ccccc1)c1ccccc1)c1ccccc1`, for which the “activity, negative = inhibition” value is -9.59%.

On to `O=C(O)c1nn(-c2ccccc2-c2n[nH]c(=O)[nH]c2=O)c(=O)[nH]c1=O`, for which the “activity, negative = inhibition” value is -21.2% [at 11.4 µM].

As for `O=C1NC(c2ccccc2)=NC1(NS(=O)(=O)c1ccccc1)C(F)(F)F` (stereo not drawn), the “activity, negative = inhibition” value is -28%.

Take `CCNc1ncc2nc(-c3ccccc3)c(=O)n(CCC#N)c2n1`: the AC50 is 3.16 µM (active).

Regarding `Cn1cc(-c2nc3cncnc3n(C3CC3)c2=O)c2ccccc21`, the AC50 is 0.2 µM (active).

In the case of `CCOC(=O)C1=C(C)NC2(O)c3ccccc3C(=O)C12O` (stereo not drawn), the AC50 is 20 µM (active).

On to `CN1CC[C@@]2(CCCN(C(=O)c3cccn3C)C2)C1`, for which the “activity, negative = inhibition” value was 10.5%.

On to `c1ccc(C(c2ccccc2)N2CCC3(CCNCC3)CC2)cc1`, for which the “activity, negative = inhibition” value is -5.96%.

Regarding `CC(=O)N[C@H]1[C@@H](O[C@@H](C)C(=O)O)[C@H](O)[C@H](CO)O[C@@H]1O`, the “activity, negative = inhibition” value was -2.92% [at 25.6 µM].

In the case of `O=C(CCn1nc(-c2ccc(Cl)cc2)c2ccccc2c1=O)NCCN1CCOCC1`, the “activity, negative = inhibition” value is -17.2%.

For the compound `O=C(c1cccc(C(F)(F)F)c1)N1CCC(O)(CS(=O)(=O)Cc2ccccc2)CC1`, the “activity, negative = inhibition” value was 6.59%.

`Cc1cc(CNC(=O)[C@H]2C[C@@H]2[C@H](NP(=O)(c2ccccc2)c2ccccc2)c2ccccc2)nn1C`: the “activity, negative = inhibition” value was -8.49%.

On to `Clc1ccc(-c2nnc(-c3cccc4ccccc34)o2)cc1Cl`, for which the half-maximal activity concentration (AC50) was 2 µM (active).

`O=C(OCc1nc2ccccc2[nH]1)C12CC3CC(CC(C3)C1)C2`: the half-maximal activity concentration (AC50) is 22.4 µM (active).

Take `COC(=O)N1CCC2(CCN(Cc3cc(C(F)(F)F)cc(C(F)(F)F)c3)CC2)CC1`: the “activity, negative = inhibition” value is -19.2%.

As to `Nc1cccc2cc(S(=O)(=O)Nc3ccc(C(=O)O)cc3)ccc12`, the activity, negative = inhibition was 2.54% [at 11.4 µM].

As to `Cc1occc1C(=O)NNC(=O)Cc1ccccc1`, the “activity, negative = inhibition” value is -11.2%.

In the case of `Nc1ncnc2c1nc(-c1ccccc1)n2[C@H]1O[C@@H](CO)[C@@H](O)[C@H]1O`, the “activity, negative = inhibition” value was -16.8% [at 2.29 µM].

Regarding `COc1ccc(-c2cc(C(F)(F)F)n3nc(C(=O)N4CCCCC4)cc3n2)cc1`, the AC50 was 15.8 µM (active).

With `Cc1noc(C)c1-c1nccc(NCc2cccnc2)n1`, the AC50 was 0.158 µM (active).

Turning to `Cc1ccc(S(=O)(=O)N[C@H]2COC(=O)C/C=C\[C@H](C)[C@@H](NS(=O)(=O)c3ccc(C)cc3)COC(=O)C/C=C\[C@@H]2C)cc1`, the activity, negative = inhibition is -10.6% [at 11.4 µM].

With `COc1ccc(Nc2ncc(C(=O)N3CCN(c4ccc(F)cc4)CC3)c3ccccc23)cc1`, the “activity, negative = inhibition” value is -21.6%.

`Brc1[nH]nc2ccccc12`: the AC50 was 1.58 µM (active).

Take `CCNC(=S)NNC(=O)c1cc(C)on1`: the “activity, negative = inhibition” value is -11.2%.

For the compound `COCCNC(=O)c1sc2nc(-c3ccccc3)cn2c1C`, the AC50 was 2 µM (active).

Take `COC(=O)C1Cc2c([nH]c3ccccc23)CN1` (stereo not drawn): the AC50 was 0.398 µM (active).

On to `COc1ccc(-n2c(C)n[nH]c2=O)cc1OC`, for which the “activity, negative = inhibition” value was -13.2%.

As to `Nc1ccccc1Oc1ncc(C(F)(F)F)cc1Cl`, the concentration at half-maximal activity (AC50) was 2.82 µM (active).

As for `CC(C)=CC(=O)Nc1nnc(C(C)C)s1`, the half-maximal activity concentration (AC50) is 15.8 µM (active).

Take `O=C(c1cccc(F)c1)N1CCC[C@@]2(CCN(C(c3ccccc3)c3ccccc3)C2)C1`: the “activity, negative = inhibition” value was -0.977%.

Regarding `Cc1cnc(CNc2ccnc(-c3ccc(N(C)C)cc3)n2)cn1`, the AC50 is 2.51 µM (active).

Consider `C#CCCCO/N=C1/[C@H]2O[C@@H]2[C@@H](O)[C@H]2[C@H]1CCn1c(=O)n([C@@H](CC)c3ccccc3)c(=O)n12`, for which the activity, negative = inhibition was -5% [at 11.4 µM].

For the compound `O=C(O)[C@@H](S)[C@H](S)C(=O)O`, the activity, negative = inhibition is -20.1% [at 11.4 µM].

For `CCN[C@@H]1C[C@H](C)S(=O)(=O)c2sc(S(N)(=O)=O)cc21`, the “activity, negative = inhibition” value is -7.71% [at 25.6 µM].

Turning to `COc1ccc(CNc2ccnc(-c3ccccc3Cl)n2)c(OC)c1`, the AC50 was 5.01 µM (active).

Regarding `COc1ccc(NC(=O)OC(C)C)cc1`, the half-maximal activity concentration (AC50) was 11.2 µM (active).

These data come from PubChem BioAssay AID1851 (National Center for Advancing Translational Sciences (NCATS), 2009).
